Laboratory results published in PubChem BioAssay.

Key:
[1] = system: Human papillomavirus type 1a protein E7 (residues 44-93); assay: HPV1a E7 fragment binders on microarrays, primary screen, biochemical, small-molecule microarray, residues 44-93, 635 nm fluorescence (AID 1108); settings: small-molecule microarray binding, fluorescence 635 nm; higher = more signal;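 also: E7 fragment applied at 1 µg/mL in TBST for 1 h at 4 C; score combines spot fluorescence with its signal to noise ratio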
[2] = modulators of HCV replicon luciferase signal, primary screen, HCV replication inhibitor project, Huh7 cells, luciferase reporter (AID 1109); settings: 48 h, higher = more signal;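 also: huh7 hepatoma cells harbouring a luciferase neomycin HCV replicon reporter; luciferase luminescence as measure of HCV replicon replication; test concentration not given here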
[3] = target: Left-right determination factor 2 (Homo sapiens) (UniProt O00292); assay: LEFTY2 binders on small-molecule microarrays, primary screen, biochemical, small-molecule microarray, 635 nm fluorescence scan (AID 1110); settings: LEFTY2 binding, higher = more signal
Left-right determination factor 2 (Homo sapiens), sequence (O00292 whole entry, looked up): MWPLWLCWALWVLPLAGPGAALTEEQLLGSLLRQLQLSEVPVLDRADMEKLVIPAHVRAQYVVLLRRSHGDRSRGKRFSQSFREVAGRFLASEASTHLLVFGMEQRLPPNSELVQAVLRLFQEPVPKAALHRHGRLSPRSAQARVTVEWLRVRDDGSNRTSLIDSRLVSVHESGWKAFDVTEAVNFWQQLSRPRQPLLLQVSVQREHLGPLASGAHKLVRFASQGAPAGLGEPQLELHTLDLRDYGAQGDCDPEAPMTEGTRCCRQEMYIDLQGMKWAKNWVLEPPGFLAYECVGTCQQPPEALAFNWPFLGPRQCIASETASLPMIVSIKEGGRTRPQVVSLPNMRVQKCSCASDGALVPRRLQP

[4] = target: Calmodulin-1 (Homo sapiens) (UniProt P0DP23); assay: CALM1 binders on microarrays, EGTA buffer, profiling panel, biochemical, small-molecule microarray, Cy5-labelled CALM1 (AID 1111); settings: Cy5-CALM1 binding fluorescence, higher = more signal;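 also: labelled calmodulin applied in Tris saline Tween buffer holding calcium plus EGTA and DTT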
[5] = target: Calmodulin-1 (Homo sapiens) (UniProt P0DP23); assay: calcium-bound CALM1 binders on microarrays, profiling panel, artefact control for SMM control-protein annotation, biochemical, small-molecule microarray, Cy5-labelled CALM1, plus calcium (AID 1112); settings: Cy5-CALM1 binding fluorescence, higher = more signal;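 also: score merges spot fluorescence with signal to noise from triplicate slides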
[6] = small-molecule microarray binders of probe aWnt5a, primary screen, biochemical, biotinylated probe, 635/667 nm fluorescence (AID 1113); settings: higher = more signal;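 also: score merges 667 nm fluorescence intensity with signal-to-noise per printed feature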
[7] = small-molecule microarray binders of probe aShh, primary screen, biochemical, biotinylated probe, 635/667 nm fluorescence (AID 1114); settings: higher = more signal;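 also: probe is biotin-labelled aShh protein from a stem cell growth factor screen; measures binding of labelled protein to compounds printed on the slide; score merges feature fluorescence at 667 nm with signal-to-noise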
[8] = small-molecule microarray binders of probe aNog, primary screen, biochemical, biotinylated probe, 635/667 nm fluorescence (AID 1115); settings: higher = more signal;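 also: probe is biotinylated aNog protein used at 0.15 µg/mL for 1 h at 4 C; z-score combines 667 nm fluorescence of each spot with its signal to noise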
[9] = target: Torsin-1A-interacting protein 1 (Homo sapiens) (UniProt Q5JTV8); assay: LAP1 binders from COS7 cell lysate, primary screen, small-molecule microarray, 635/667 nm fluorescence (AID 1116); settings: COS7-hLAP1 lysate binding, 635 nm fluorescence, higher = more signal
Torsin-1A-interacting protein 1 (Homo sapiens), sequence (Q5JTV8 whole entry, looked up): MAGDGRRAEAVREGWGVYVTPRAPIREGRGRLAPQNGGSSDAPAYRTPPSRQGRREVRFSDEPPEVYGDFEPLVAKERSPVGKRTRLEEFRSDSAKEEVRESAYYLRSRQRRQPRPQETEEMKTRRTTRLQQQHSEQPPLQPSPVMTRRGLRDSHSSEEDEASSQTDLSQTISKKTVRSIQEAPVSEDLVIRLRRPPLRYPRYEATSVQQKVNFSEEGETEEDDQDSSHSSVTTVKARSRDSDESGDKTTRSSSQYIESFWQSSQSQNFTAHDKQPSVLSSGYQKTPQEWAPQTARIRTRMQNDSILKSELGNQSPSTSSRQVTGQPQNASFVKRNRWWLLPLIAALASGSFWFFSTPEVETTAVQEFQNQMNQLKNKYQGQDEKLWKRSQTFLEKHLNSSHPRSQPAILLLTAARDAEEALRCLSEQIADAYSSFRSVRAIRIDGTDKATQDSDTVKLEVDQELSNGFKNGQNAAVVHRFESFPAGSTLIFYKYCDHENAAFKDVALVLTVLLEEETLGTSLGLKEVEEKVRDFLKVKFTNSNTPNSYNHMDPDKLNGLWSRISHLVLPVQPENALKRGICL

[10] = target: Alpha-bungarotoxin (Bungarus multicinctus) (UniProt P60615); assay: alpha-bungarotoxin binders on microarray, profiling panel, artefact control for SMM control protein annotation, biochemical, small-molecule microarray, Alexa647 label, 635/667 nm fluorescence (AID 1117); settings: alpha-BTX-A647 binding fluorescence, higher = more signal
Alpha-bungarotoxin (Bungarus multicinctus), sequence (P60615 whole entry, looked up): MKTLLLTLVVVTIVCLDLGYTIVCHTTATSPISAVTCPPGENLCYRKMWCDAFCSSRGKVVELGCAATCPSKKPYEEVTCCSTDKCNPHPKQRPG

SMILES	composite z-score [1]	z-score [2]	composite z-score [3]	composite z-score [4]	composite z-score [5]	composite z-score [6]	composite z-score [7]	composite z-score [8]	composite z-score [9]	composite z-score [10]
CCOC(=O)CCN1C(=O)[C@H]2[C@H]3[C@H](O)[C@H](O)CC(=NNC(=O)OCc4ccccc4)[C@H]3CC[C@H]2C1=O	-0.994	0.283	0.863	-1.01	-1.23	-0.0045	-0.138	-0.0091	0.264	-0.245
C=CCOCC1CN2[C@@H](CC[C@@H](C)[C@@H]2c2ccc(Br)cc2)C(=O)O1 (stereo not given in full)	0.157	-0.121	0.0328	-0.457	-0.78	-0.219	-0.154	-0.196	0.0323	0.101
CC(=O)OC[C@H]1O[C@H](CC=NO[C@H](C)c2cn([C@@H]3COC[C@H]3O)nn2)C=C[C@@H]1OC(C)=O	-0.535	-0.774	0.0524	-0.616	-0.934	-0.0685	-0.206	-0.17	0.637	0.799
CCN1C(=O)[C@H]2[C@H]3[C@H](O)[C@H](O)CC(=NO[C@H](C)c4cn([C@@H]5COC[C@H]5O)nn4)[C@@H]3CC[C@H]2C1=O	-0.137	-0.936	0.684	-0.3	-0.4	-0.0445	-0.291	0.0043	-0.0938	-0.23
CC(C)(C)N1C(=O)[C@H]2[C@H]3[C@H](O)[C@H](O)CC(=NNC(=O)OCc4ccccc4)[C@H]3CC[C@H]2C1=O	0.978	-1.9	0.613	-0.0736	-0.313	-0.107	0.0141	0.0516	0.522	0.613
COc1ccc(O[C@H]2C=C[C@@H](c3ccccc3)O[C@@H]2COC(=O)CCC(C)=NOC[C@@H](O)COCc2ccco2)cc1	-0.82	-0.681	-4.63	-2.11	-2.04	-0.449	-0.267	-0.715	-2.94	-1.65
O=C1C[C@@H](O)[C@@H](O)[C@@H]2[C@@H]3C(=O)N(c4ccc(F)cc4F)C(=O)[C@@H]3CC[C@H]12	0.473	-0.313	0.681	-0.134	-0.519	-0.0718	-0.18	-0.213	0.82	0.0317
CCOC(=O)NN=C1C[C@@H](O)[C@@H](O)[C@@H]2[C@@H]3C(=O)N(C[C@@H]4CCCO4)C(=O)[C@@H]3CC[C@H]12	0.463	-0.0078	0.828	-0.47	-0.593	-0.169	-0.0146	-0.166	0.998	-0.213
CC(C)[C@@H](OCc1ccccc1)[C@H](C)C=NO[C@@H](C)c1cn([C@H](CO)Cc2ccccc2)nn1	0.402	-1.87	0.277	-0.38	-0.281	-0.135	-0.273	0.0715	0.217	-0.0804
CC(=O)OC[C@H]1O[C@@H](ON=C(C)CCC(=O)OC[C@H]2O[C@H](C#Cc3ccccc3)C=C[C@@H]2Oc2ccc(C)cc2)[C@H](OC(C)=O)[C@@H](OC(C)=O)[C@@H]1OC(C)=O	1.18	-1.2	0.713	0.49	-0.304	-0.0735	-0.0769	-0.156	0.415	-0.0285
CC1(C)O[C@H]2OC([C@H](O)CON3C(=O)c4ccccc4C3=O)[C@H](O)[C@H]2O1 (stereo not given in full)	-0.0928	-0.585	0.244	-0.494	-0.539	-0.109	-0.27	-0.218	-0.1	-0.0472
CC(C)CON=C1[C@H]2CCn3c(=O)n(C)c(=O)n3[C@H]2[C@H](O)[C@@H]2O[C@H]12	0.274	0.104	0.494	-0.0875	-0.609	-0.127	0.0796	-0.232	0.18	0.255
CCN1C(=O)[C@H]2[C@H]3[C@H](O)[C@H](O)CC(=NOCC(C)C)[C@H]3CC[C@H]2C1=O	-0.0775	0.295	0.535	-0.185	-0.987	-0.0542	-0.138	-0.238	0.152	-0.14
O=C(NN=C1C[C@@H](O)[C@@H](O)[C@@H]2[C@@H]3C(=O)N(c4ccc(F)cc4F)C(=O)[C@@H]3CC[C@H]12)OCc1ccccc1	1.35	-0.642	0.446	0.463	-0.235	-0.12	-0.0192	-0.406	0.747	0.555
CC(CCC(=O)OC[C@H]1O[C@H](C#Cc2ccccc2)C=C[C@@H]1Oc1ccc(C)cc1)=NOC[C@@H](C)[C@H](OCc1ccccc1)C(C)C	-1.89	-0.982	-0.502	-1.24	-0.336	-0.0573	-0.899	-0.902	-0.746	-0.79
CCOC(=O)[C@H](Cc1ccccc1)NC(=O)CCC1CC(OC(=O)NCc2ccc3c(c2)OCO3)CC2(CCCC(COC(=O)NCCc3ccc(Cl)cc3)O2)O1 (stereo not given in full)	1.14	0.615	0.619	0.534	-0.397	-0.124	0.0756	0.0308	-0.0764	0.337
CO[C@@H](C(C)C)[C@@H](C)C1OC(=O)CC1O (stereo not given in full)	-0.175	0.975	0.0752	-0.32	0.192	-0.232	-0.171	-0.478	-0.214	-0.427
COc1ccc(COC(=O)NN=C2C[C@@H](O)[C@@H](O)[C@@H]3[C@@H]4C(=O)N(C[C@@H]5CCCO5)C(=O)[C@@H]4CC[C@@H]23)cc1	0.222	0.778	0.179	0.342	-0.636	-0.172	-0.0793	-0.0496	0.411	0.915
